According to PubChem BioAssay (NCI):
“And” between values parts separate entries of the source, which are not always exact repeats. Equal entries are not always repeated. The panel holds about 83,000 compounds, 20% with a hit somewhere; the sample as a whole holds those more often.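 Values shown are percent growth following 48 h exposure of cells in 96-well plates to a single concentration of compound; below 10 was considered active.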 The source made the active and inactive calls.

Each molecule was assayed on UACC-62 melanoma (assay: NCI-60 one-dose screen, 48 h (100 = growth as untreated, 0 = no growth, -100 = all killed)). Conditions: 10 µM unless noted.

SMILES | growth
N#CC(=S)Nc1ccc(F)cc1 | 8.57% [100 µM] (active) and 0.965% [100 µM] (active)
CNc1nc2c(C)ccc3[nH]c(N(C)C)nc3c-2n1 | 30.8% [100 µM] (inactive) and 2.14% [100 µM] (active)
COC(=O)C(Cc1nc2ccccc2[nH]c1=O)C(=O)C(=O)Nc1cc(C(F)(F)F)ccc1Cl (centres undefined) | -87.8% [100 µM] (active) and -39.4% [100 µM] (active)
CC(C)(C)c1cc(C2COC(=O)COCCOCC(=O)OCCOCCO2)cc(C(C)(C)C)c1O (centres undefined) | 24.1% [100 µM] (inactive) and -65.6% [100 µM] (active)
CC1CC2(OC2C)C(=O)OC2CCN(C)C/C=C(/COC(=O)C1(C)O)C2=O (centres undefined) | 89.6% [100 µM] (inactive) and 94.3% [100 µM] (inactive)
C=C(CCC(C(=O)O)C1CCC2(C)C3=C(CCC12C)C1(C)CCC(O)C(C)(C)C1CC3)C(C)C (centres undefined) | -50.9% [100 µM] (active) and -100% [100 µM] (active)
NC(=S)Nc1[nH]c(=S)nc2c1SC1=N/C(=C\c3ccco3)C(=O)N12 | 25.1% [100 µM] (inactive) and 18.6% [100 µM] (inactive)
Cc1cc(N(CCC#N)CCC#N)ccc1/C=N/NC(=O)c1cc(Cl)ccc1O | 46.2% [100 µM] (inactive) and 8.92% [100 µM] (active)
NC1N=C(c2ccc(Cl)cc2)C2=C(N1)c1ccccc1CC2 (centres undefined) | 36.7% [100 µM] (inactive) and -55.8% [100 µM] (active)
